Bioassay records (PubChem)
VDR inh: vitamin D3 receptor (human) inhibition. P11473. VDR-SRC2-3 peptide fluorescence polarization, 2 h. Potency, µM, for inactives: max response, negative = inhibition, most hits filed as inhibitors. actives 0.93% (n = 400,000). AID 504847; also: % is scaled to controls: 0 for no effect and ±100 for the full control effect
Target sequence (P11473 whole entry, looked up): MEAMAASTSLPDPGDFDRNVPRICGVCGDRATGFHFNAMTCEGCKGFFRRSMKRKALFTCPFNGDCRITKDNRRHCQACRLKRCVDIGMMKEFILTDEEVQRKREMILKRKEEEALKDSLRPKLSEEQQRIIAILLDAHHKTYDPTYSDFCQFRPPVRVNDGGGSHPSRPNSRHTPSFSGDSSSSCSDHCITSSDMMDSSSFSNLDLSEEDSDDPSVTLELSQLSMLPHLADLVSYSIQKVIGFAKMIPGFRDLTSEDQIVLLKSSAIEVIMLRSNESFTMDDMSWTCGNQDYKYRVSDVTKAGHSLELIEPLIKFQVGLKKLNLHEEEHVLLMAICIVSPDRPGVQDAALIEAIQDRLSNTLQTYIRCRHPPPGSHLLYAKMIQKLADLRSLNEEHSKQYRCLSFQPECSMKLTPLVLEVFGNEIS
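The screen uses fluorescence polarization to detect compounds that interfere with recruitment of the SRC2-3 coactivator peptide to VDR; plates are read after 2 h at room temperature.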
G9a inh: blocks human histone lysine methyltransferase G9a; Q96KQ7; G9a H3K9 monomethylation, AlphaScreen, 2 h; Potency, µM (titrated, usually from 102 µM), for inactives: at the highest dose activity, negative = inhibition, actives largely listed as inhibitors; actives 8.8% (n = 350,000); also: % is scaled to controls: 0 for no effect and ±100 for the full control effect; nearly all actives have a fitted effect of over 75% in size
Target sequence (Q96KQ7 913-1193 limits assumed): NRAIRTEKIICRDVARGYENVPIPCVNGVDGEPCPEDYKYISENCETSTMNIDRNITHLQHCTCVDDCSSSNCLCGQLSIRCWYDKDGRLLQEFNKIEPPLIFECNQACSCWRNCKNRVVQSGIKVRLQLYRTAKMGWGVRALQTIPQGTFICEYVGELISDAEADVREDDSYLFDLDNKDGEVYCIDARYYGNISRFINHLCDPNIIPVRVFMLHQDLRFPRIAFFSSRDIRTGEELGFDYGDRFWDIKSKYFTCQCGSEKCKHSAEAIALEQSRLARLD
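Using a bead-based AlphaScreen, monomethylated H3K9 product from 2 h room-temperature reactions (G9a 20 nM, peptide 500 nM, SAM 20 uM) was detected with 0.5 ug/mL rabbit anti-H3K9me1 antibody.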
Sfp inh: blocks B. subtilis Sfp PPTase activity | actives 3.5% (n = 310,000) | Potency, µM, for the others: largest response in the series, negative = inhibition, usual class: inhibitors | AID 1490 | Q9F4F7 | Biochemical Sfp PPTase activity, qHTS;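 also: the enzyme is Sfp with the accession as filed and its product quenches rhodamine fluorescence; 0% = enzyme reaction without inhibitor and -100% = no enzyme wells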
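After 15 min at room temperature with compound, 15 nM Sfp received 5 uM rhodamine-CoA plus 12.5 uM BHQ-2-ybbR (50 mM Hepes pH 7.6, 10 mM MgCl2). Rate came from the fluorescence difference over 30 min, ex 525/em 598 nm.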
ALOX12 inh: inhibitors of human 12S-lipoxygenase ALOX12; AID 1671190; actives 1.1% (n = 580,000); P18054; purified 12hLO, xylenol orange hydroperoxide absorbance; Potency, µM (top dose mostly 108 µM), without a hit: top-dose activity change, negative = inhibition, hits mostly inhibitors; also: % is scaled to controls: 0 for no effect and ±100 for the full control effect
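Hydroperoxide product was detected by ferrous iron/xylenol orange as the 573 to 405 nm absorbance ratio. Arachidonic acid at 40 uM (final) was turned over for 30 min at room temperature by 150 nM human 12hLO, pH 7.0 Hepes buffer, after 15 min compound preincubation.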
Glioma ERSR ind: inducers of ER stress response in human glioma cells; U87-MG GRP78 promoter luciferase reporter, 16 h; Potency, µM, inactives show top-dose activation, hits mostly activators; actives 0.02% (n = 420,000); AID 602332; also: series mostly up to about 76 µM; % of control where 0% means no effect; nearly all actives have a fitted effect of over 35% in size
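ERSR induction read as luciferase luminescence (Bright-Glo, 10 min at room temperature) in stably transfected human U87-MG glioma cells exposed to compounds for 16 h, using GRP78 as sensor.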
Starred values were filed as active, the others as inactive; ? = inconclusive; . = no result shown; ! = repeats disagree; [ ] = remark or other dose. The entries come from a sample that favours hits as a whole. Calls follow the shape of the dose curve; as a rule, active = well fitted curve in the direction sought with a large enough effect; inconclusive = small, poorly fitted or top-dose-only effect, or another doubt; inactive = no such curve, though single readings can be large; an effect the other way counts as inactive or inconclusive. Potency is read from the fitted curve at half-maximal effect.

SMILES | VDR inh | G9a inh | Sfp inh | ALOX12 inh | Glioma ERSR ind
N#Cc1nc(-c2ccc(S(=O)(=O)N3CCOCC3)cc2)oc1NCc1ccc2c(c1)OCO2 | . | . | . | -17% | .
Cc1ccc(/C=C/C(=O)Nc2sc(C)c(C)c2C(=O)OC(C)C)o1 | -20% | -4%[59 µM] | ? | ? | -2%
CCN(CC)C(=O)c1ccc(/C=C/c2c[nH]c3ccccc23)[n+](C)c1 | -11% | 3.2µM* | -17% | ? | -4%
Cc1sc2ncnc(N3CCCCC3)c2c1-c1ccc(Cl)cc1 | . | . | . | -19% | .
CC1CCC(C(=O)NNC(=O)OC(C)(C)C)CC1 (centres undefined) | . | . | . | -2% | .
COc1ccc(C(=O)c2c(N)sc3c2CCN(C(=O)OC(C)(C)C)C3)cc1 | 5% | ? | 79µM* | ? | -4%
COc1ccc(C2=NS(=O)(=O)N(C)C(C(=O)N(C)Cc3ccccc3)=C2)cc1OC | -4% | 14µM*! | 23% | 211% | -2%
Nc1nc(N)c2ncc(C(=O)CCc3ccccc3)nc2n1 | ? | 40µM* | 0% | ? | 0%
Cn1c(-c2ccc(N)cc2)nc2ccccc21 | 2% | 1% | 7% | 340% | -5%
N#CC1=C(N)NC(SCC(=O)c2ccc(Br)cc2)=C(C#N)C12CCCCC2 | 6% | 40µM* | 5% | -10% | -3%
Cc1ccc(NC(=O)CSC2=NS(=O)(=O)c3ccccc3N2Cc2ccccc2)c(Cl)c1 | . | . | . | -3% | .
CCOC(=O)c1sc(NC(=O)c2cc(-c3cccc(O)c3)on2)c(C(=O)OCC)c1C | -13% | -4% | 10% | 12% | -1%
O=C(O)c1cccc([N+](=O)[O-])c1C(=O)Nc1cccc2ccccc12 | -11% | -1%[0.501 µM] | 0% | -25% | -3%
CCc1c(C)c2ccc(OCC(=O)c3ccc(C)cc3)cc2oc1=O | . | . | . | -52% | .
CC(C)CN(C(=O)CSc1nncs1)c1c(N)n(CC(C)C)c(=O)[nH]c1=O | 17% | 10µM* | -5% | 13% | -1%
COc1ccc(C2C3=C(CC(C)(C)CC3=O)N(CC(=O)O)C3=C2C(=O)CC(C)(C)C3)cc1OC | 1% | 71µM* | 14% | 0% | -4%
S=c1[nH]nc(-c2ccccn2)n1/N=C/c1ccc(Cl)c(Cl)c1 | -26% | . | 0% | ? | 0%
COc1cccc(C2=NN(C(=O)c3cccs3)C(O)(C(F)(F)F)C2)c1 (centres undefined) | 8% | 13%[59 µM] | 45µM* | ? | -1%
CC(C)c1ccc(/C=C2\CC/C(=C\C=N\N(C)C)C2=O)cc1 | -1% | ? | 79µM* | 0% | -9%
COCCn1c(SCCC#N)nnc1-c1ccc(Cl)cc1 | . | . | . | 32% | .
COc1ccc(C(=O)NCc2nnc(SCC(=O)c3ccccc3)n2C)cc1OC | -1% | 56µM* | . | -5% | 2%
CC(OC(=O)c1cc(O)c2ccccc2c1O)C(=O)Nc1ccc(C(N)=O)cc1 (centres undefined) | ? | 7.1µM* | . | ? | 8%
Cc1cc[n+](C)c2ccccc12 | . | . | . | . | -4%
COc1ccccc1N1CCN(CCCCNS(=O)(=O)c2cccc3c(N(C)C)cccc23)CC1 | -12% | 27µM* | . | . | 0%
Cc1cc(C(=O)c2ccccc2)cc(C)c1O | -5% | . | . | -7% | 2%
SMILES | VDR inh | G9a inh | Sfp inh | ALOX12 inh | Glioma ERSR ind
c1ccc2c(c1)CC/C2=N/Nc1nc2ccccc2[nH]1 | -2% | 5% | 35µM* | ? | ?
CCn1c(SCC(=O)c2ccc(Br)cc2)nnc1C(C)NC(=O)Cc1ccc(OC)cc1 (centres undefined) | -13% | 7% | 2% | 1% | 0%
COC(=O)c1ccccc1N=C(SC)N(C)C | ? | 16µM* | -17% | 3% | -2%
S=C1NNC2(NN1)C1CC3CC(C1)CC2C3 | 10% | 8.9µM* | -3% | ? | -5%
CC1CCCN(C(=O)CCCn2c(=S)[nH]c3ccccc3c2=O)C1 (centres undefined) | 9% | 45µM* | ? | -4% | -2%
CCOC(=O)CSc1nc(-c2ccc(OC)cc2)ns1 | -8% | 5µM* | 22µM* | ? | -10%
Cc1nc(CCN2C(=O)c3ccccc3C2=O)cs1 | -17% | ? | 79µM* | -17% | 1%
Cc1cccc(C)c1-c1nc(C(=O)N2CCOCC2)n2ccccc12 | . | . | . | 7%[6.33 µM] | .
CC1=CC(C)(C)N2C(=O)C(=O)c3cc(OC(=O)c4ccco4)cc1c32 | ? | 35µM* | -4% | ? | 1%
COc1cccc(NC(=O)CN(C)C(=O)c2cccc(NS(=O)(=O)c3ccccc3)c2)c1 | -13% | -4%[12.7 µM] | . | 17% | 2%
O=C(Cn1c(N2CCN(c3ccccc3)CC2)nc2ccccc21)c1ccccc1 | 5% | 50µM* | -3% | 0% | 4%
Cc1cnc2c(S(=O)(=O)NCC3CCOC3)cccc2c1 (centres undefined) | . | . | . | -30% | .
COC(=O)c1c(NC(=O)CCc2ccc(C)o2)sc(C)c1C | ? | ? | 20µM* | -28% | -3%
Cc1cc(O)c(C=O)c2c1C(=O)Oc1c(C)c(O)c3c(c1O2)C(O)OC3=O (centres undefined) | 6.3µM* | ? | -67% | . | -5%
O=C(NO)c1ccccc1 | . | . | . | ? | -1%
COc1ccccc1N1CCN(C(CNC(=O)C(=O)NCCc2ccccc2)c2cccnc2)CC1 (centres undefined) | 1% | 5.6µM* | . | 2% | -5%
COc1ccc(C(=O)N2N=C(c3cccc(OC)c3)CC2(O)C(F)(F)F)cc1 (centres undefined) | 2% | -5% | 50µM* | -5% | -7%
C=CCn1c(SCC(=O)c2ccc(O)c(O)c2)nnc1-c1ccccc1OC | -7% | 5µM* | -23% | ? | 5%
O=C1CC(Cc2ccccc2)C(=O)N1Cc1ccco1 (centres undefined) | -10% | 45µM* | 14µM* | . | 2%
CCN(CC(=O)NCc1ccc(Cl)cc1)C(=O)c1ccc(C#N)cc1 | -19% | 40µM* | -1% | -18% | -1%
Cc1ccc(S(=O)(=O)N(CC(=O)N2CCc3ccccc3C2)Cc2c(F)cccc2Cl)cc1 | . | . | . | -9% | .
CCCc1ccc(C2(C)NC(=O)N(Cc3ncc(-c4ccccc4)o3)C2=O)cc1 (centres undefined) | . | . | . | 3% | .
CN(C)c1ccc(N=Nc2ccccc2Br)cc1 | 10% | 3.5µM* | -3% | 10% | -9%
CN(C)c1ccc(C=Nc2ccc(I)cc2)cc1 | . | . | . | 2% | .
O=C(Nc1ccc(N2CCCCC2)cc1)c1ccccc1 | -1% | ? | -1% | -26% | -5%
O=S(=O)(c1ccc(Cl)c(C(F)(F)F)c1)N1CCN(CC(O)COCC2CCCO2)CC1 (centres undefined) | 19% | 4.5µM* | -19% | 0.56µM* | -1%
Cc1ccc(NS(=O)(=O)c2ccc(N3C(=O)CCC3=O)cc2)cc1 | -2% | 50µM* | -4% | -5% | -4%
CCOC(=O)CNC(=O)CSc1nnc(-c2ccccc2)c(-c2ccccc2)n1 | -8% | 8% | 12% | -4% | -12%
